Source: PubChem BioAssay AID1159580 (chemical genetic matrix, 2015)
Among all 5,500 compounds or so, about 2,000 (36%) were called active. Another 18% or so got no clear call; they are omitted. No stated cut-off is given here; in the data, active means normalized growth mostly below about 0.91 (no sharp cut-off); inconclusive means no clear call, values can overlap the other calls; inactive means mostly above about 0.92. This is one part of the list.

Experiment: chemical genetic growth profiling, strain panel (AID 1159580);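 further: tested at 20 µM; growth read once vehicle control cultures reached saturation at 30 °C; 1 = growth at the plate median or of vehicle wells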
Settings: S. cerevisiae deletion strains, growth OD

Measured: normalized growth

COc1cc2c(cc1OC)C(C)N(C(=O)c1sc3ccccc3c1Cl)CC2 (stereo unspecified)
inactive: locus YAR019C, strain CDC15, stronger effect = lower value 0.981 | locus YBL105C, strain PKC1, stronger effect = lower value 0.975 | locus YBR135W, strain CKS1, stronger effect = lower value 0.97 | locus YBR136W, strain MEC1, stronger effect = lower value 0.975 | locus YBR160W, strain CDC28, stronger effect = lower value 0.968 | locus YDL017W, strain CDC7, stronger effect = lower value 0.98 | locus YDL028C, strain MPS1, stronger effect = lower value 0.982 | locus YDL101C, strain DUN1, stronger effect = lower value 0.982 | locus YDL108W, strain KIN28, stronger effect = lower value 0.974 | locus YDL132W, strain cdc53, stronger effect = lower value 0.974 | locus YDL214C, strain PRR2, stronger effect = lower value 0.928 | locus YDR052C, strain DBF4, stronger effect = lower value 0.989 | locus YDR054C, strain cdc34, stronger effect = lower value 0.972 | locus YDR226W, strain ADK1, stronger effect = lower value 0.975 | locus YDR477W, strain SNF1, stronger effect = lower value 0.934 | locus YER123W, strain YCK3, stronger effect = lower value 0.9 | locus YER133W, strain GLC7, stronger effect = lower value 0.936 | locus YFL009W, strain cdc4, stronger effect = lower value 0.972 | locus YFL029C, strain CAK1, stronger effect = lower value 0.968 | locus YFR003C, strain YPI1, stronger effect = lower value 0.978 | locus YFR019W, strain FAB1, stronger effect = lower value 0.943 | locus YFR028C, strain CDC14, stronger effect = lower value 0.977 | locus YGR040W, strain KSS1, stronger effect = lower value 0.899 | locus YGR052W, strain FMP48, stronger effect = lower value 0.981 | locus YGR092W, strain DBF2, stronger effect = lower value 0.921 | locus YHR030C, strain SLT2, stronger effect = lower value 0.93 | locus YHR079C, strain IRE1, stronger effect = lower value 0.933 | locus YHR082C, strain KSP1, stronger effect = lower value 0.958 | locus YHR205W, strain SCH9, stronger effect = lower value 0.976 | locus YIL147C, strain SLN1, stronger effect = lower value 0.984 | locus YJL095W, strain BCK1, stronger effect = lower value 0.947 | locus YJL128C, strain PBS2, stronger effect = lower value 0.955 | locus YJL157C, strain FAR1, stronger effect = lower value 0.912 | locus YJR016C, strain ILV3, stronger effect = lower value 0.97 | locus YJR066W, strain TOR1 (second series), stronger effect = lower value 0.891 | locus YJR066W, strain TOR1, stronger effect = lower value 0.983 | locus YKL048C, strain ELM1, stronger effect = lower value 0.928 | locus YKL067W, strain YNK1, stronger effect = lower value 0.943 | locus YKL101W, strain HSL1, stronger effect = lower value 0.897 | locus YKL193C, strain SDS22, stronger effect = lower value 0.981 | locus YKL203C, strain TOR2, stronger effect = lower value 0.959 | locus YLR113W, strain HOG1, stronger effect = lower value 0.865 | locus YLR133W, strain CKI1, stronger effect = lower value 0.916 | locus YLR403W, strain SFP1, stronger effect = lower value 0.906 | locus YML070W, strain DAK1, stronger effect = lower value 0.912 | locus YMR001C, strain CDC5, stronger effect = lower value 0.975 | locus YMR205C, strain PFK2 (second series), stronger effect = lower value 0.948 | locus YMR277W, strain FCP1, stronger effect = lower value 0.978 | locus YNL006W, strain LST8, stronger effect = lower value 0.99 | locus YNL020C, strain ARK1, stronger effect = lower value 0.922 | locus YNL161W, strain CBK1, stronger effect = lower value 0.97 | locus YNL183C, strain NPR1, stronger effect = lower value 0.948 | locus YNL207W, strain RIO2, stronger effect = lower value 0.978 | locus YNL222W, strain SSU72, stronger effect = lower value 0.966 | locus YNL307C, strain MCK1 (second series), stronger effect = lower value 0.911 | locus YOL078W, strain AVO1, stronger effect = lower value 0.972 | locus YOL136C, strain PFK27, stronger effect = lower value 0.906 | locus YOR061W, strain CKA2, stronger effect = lower value 0.914 | locus YOR119C, strain RIO1, stronger effect = lower value 0.982 | locus YOR231W, strain MKK1, stronger effect = lower value 0.891 | locus YOR329C, strain SCD5, stronger effect = lower value 0.978 | locus YPL031C, strain PHO85, stronger effect = lower value 0.927 | locus YPL153C, strain RAD53, stronger effect = lower value 0.905 | locus YPL204W, strain HRR25, stronger effect = lower value 0.905 | locus YPL209C, strain IPL1, stronger effect = lower value 0.968 | locus YPL256C, strain CLN2, stronger effect = lower value 0.894 | locus YPR025C, strain CCL1, stronger effect = lower value 0.976 | locus YPR106W, strain ISR1, stronger effect = lower value 0.963 | locus YPR111W, strain DBF20, stronger effect = lower value 0.949 | strain NNK1, stronger effect = lower value 0.972 | strain TSCII, stronger effect = lower value 0.969
